The list is a sample of the results.
aSyn 5UTR act: Activators via SNCA 5'UTR binding, MLPCN. 300,000 tested, 7.1% active. AID 1814. activity score, % (tested at 7.5 µM), hits read low. alpha-synuclein 5'UTR reporter, activators screen; in the data active = activity score below about -60%
* marks the source's active call; other numbers are inactive results.

Cc1ccc(C(=O)NC(=C(Cl)Cl)S(=O)(=O)c2ccc(C)cc2)cc1 was read as aSyn 5UTR act -72*.
Screening Cn1nc(CC(=O)Nc2ccc(N3CCN(C(=O)OC(C)(C)C)CC3)cc2)c2ccccc2c1=O returned aSyn 5UTR act 77.
Screening Cc1nc2c(ccc3nc(NC(=O)C4CC4)sc32)s1 returned aSyn 5UTR act -121*.
Cc1cc(O)c(C(=O)/C=C/c2ccc(C(C)C)cc2)c(=O)o1 was read as aSyn 5UTR act -129*.
Screening O=C(Nc1cccc(-c2cnc3ccccc3n2)c1)c1ccco1 returned aSyn 5UTR act -80*.
`COc1cccc(NC(=O)c2cc(=O)c3ccccc3o2)c1` gave aSyn 5UTR act -72*.
For C#CCN1C(=O)S/C(=C\c2ccc(-c3ccc(C(=O)O)cc3C)o2)C1=O the results were aSyn 5UTR act -191*.
For Cc1ccc(C(=O)Nc2ccc(NC(=O)c3ccco3)c(C)c2)cc1 the results were aSyn 5UTR act -67*.
For Cc1cc(=O)oc2cc(NC(=O)C3CCCC3)ccc12 the results were aSyn 5UTR act -85*.
`N#Cc1cccc(NCC(=O)Nc2ccc3c(c2)OCCO3)c1` gave aSyn 5UTR act -69*.
Screening CCCCOc1ccc(-c2[nH]ncc2C=O)cc1 returned aSyn 5UTR act -82*.
`Clc1ccccc1-c1csc(Nc2cccnc2)n1` gave aSyn 5UTR act -71*.
`COc1cccc(/C=N/Nc2ccc(C(=O)O)cc2)c1O` gave aSyn 5UTR act 113.
`COc1cccc(/C=N/NC(=O)N/N=C/c2cccc(OC)c2O)c1O` gave aSyn 5UTR act 53.
Screening O=C(c1cc(-c2ccccc2)on1)N1CCCc2ccccc21 returned aSyn 5UTR act -100*.
Nc1ccccc1-c1nc2ccccc2[nH]1 was read as aSyn 5UTR act -163*.
`O=C1C(C=NCCCN2CCCC2=O)=C(O)c2ccccc21` gave aSyn 5UTR act -113*.
Screening CN1C(=O)/C(=C\c2ccc(N(C)C)cc2)OC1=S returned aSyn 5UTR act -67*.
`COc1ccc2cc(C(=O)N3CCC(Cc4ccccc4)CC3)[nH]c2c1` gave aSyn 5UTR act -77*.
COc1ccc(-c2noc(-c3cccnc3)n2)cc1OC was read as aSyn 5UTR act -159*.
Screening CNc1ccc(/C=C2\COc3ccccc3C2=O)cc1[N+](=O)[O-] returned aSyn 5UTR act -118*.
Screening Cc1nc(NC(=O)c2ccccc2)sc1-c1csc(Nc2ccc(Cl)cc2Cl)n1 returned aSyn 5UTR act -84*.
`COC(=O)Cc1c(C)c2ccc(OCC(C)=O)c(C)c2oc1=O` gave aSyn 5UTR act -124*.
Screening CN(C)/N=C/c1ccc(OS(=O)(=O)c2ccccc2)cc1 returned aSyn 5UTR act -157*.
`CCc1ccc2c(c1)C(=O)c1ccccc1C2=O` gave aSyn 5UTR act -199*.
Screening COc1ccc(/C=C/c2nc3ccccc3c(=O)o2)cc1 returned aSyn 5UTR act 102.
`CCc1ccc(C(=O)CCC2CCCCC2=O)cc1` (centres undefined) gave aSyn 5UTR act -130*.
`Cc1ccc(-c2csc(NC(=O)C3=COCCO3)n2)cc1` gave aSyn 5UTR act -169*.
Fc1ccccc1COc1ccc(C(=S)N2CCCC2)cc1 was read as aSyn 5UTR act -96*.
For Cc1cc(C(=O)NNC(=S)NC2CCCCC2)cs1 the results were aSyn 5UTR act -77*.
For CCCc1ccc(-c2ccc(/C=C/C(=O)O)cc2)nc1 the results were aSyn 5UTR act 115.
Cc1cccc(NC(=S)NC(=O)c2ccco2)c1C was read as aSyn 5UTR act -94*.
For O=C(Nc1ccccc1O)c1ccc(NC(=O)C2CC2)cc1 the results were aSyn 5UTR act -805*.
Screening O=C(Nc1ccc(Cl)cn1)Nc1ccc(Cl)cn1 returned aSyn 5UTR act -77*.
CN(C)c1ccc(NC(=O)Nc2cccc(Cl)c2)cc1 was read as aSyn 5UTR act -138*.
`CC(C(=O)OCc1nnc(-c2ccccc2)o1)N1C(=O)C2CCCCC2C1=O` (centres undefined) gave aSyn 5UTR act -63*.
Screening Cc1cc(C)n(-c2nncc(-c3ccccc3)n2)n1 returned aSyn 5UTR act -76*.
Screening CC(/C=N/NC(=O)c1nn(C)c(C)c1Br)=C\c1ccccc1 returned aSyn 5UTR act -122*.
Screening Cc1ccc(NC(=O)CCC(=O)c2cccs2)c(O)c1 returned aSyn 5UTR act -80*.
Screening S=C1NC(c2ccccc2)=NCN1c1ccc(Cl)cc1 returned aSyn 5UTR act -84*.
For Cc1ccc(C(=O)Nc2ccc3ccccc3c2)cc1 the results were aSyn 5UTR act 66.
For O=C(CC(Nc1ccc(Cl)cc1)C(=O)O)c1ccccc1 (centres undefined) the results were aSyn 5UTR act -69*.
Screening O=C(COc1ccc(Cl)cc1)Nc1cccc(-c2ccc(N3CCOCC3)nn2)c1 returned aSyn 5UTR act -71*.
`O=C(CSc1nnc(-c2ccccc2F)o1)N1CCCC1` gave aSyn 5UTR act -76*.
`C(=C\c1ccccc1)/C=N/Nc1nc2ccccc2[nH]1` gave aSyn 5UTR act -275*.
Screening O=C(C#Cc1ccccc1)Nc1cccc(F)c1 returned aSyn 5UTR act -383*.
Screening Oc1ccc(Br)cc1C1Nc2ccccc2S1 (centres undefined) returned aSyn 5UTR act -84*.
Screening O=[N+]([O-])c1ccc(NCc2ccccc2)nc1 returned aSyn 5UTR act -67*.
`O=C(/C=C/c1ccc(Cl)cc1)N1CCOCC1` gave aSyn 5UTR act -76*.
Screening Cc1ccsc1C1Nc2ccccc2-c2nc3ccccc3n21 (centres undefined) returned aSyn 5UTR act -169*.
O=C(Nc1ccccc1)c1ccc(-c2ccc([N+](=O)[O-])cc2)o1 was read as aSyn 5UTR act -98*.
COc1ccc(C)cc1NS(=O)(=O)c1ccc(-c2cnc(C3CC3)o2)cc1 was read as aSyn 5UTR act 102.
For COc1ccc(NC(=O)c2cc(C)nn2-c2ccccc2)cc1 the results were aSyn 5UTR act -73*.
Cc1ccc(C(=O)Cn2c(=N)n(N)c3ccccc32)cc1 was read as aSyn 5UTR act -166*.
`Cc1ccc(NC(=S)NC2CCCCC2)cc1S(=O)(=O)N(C)C` gave aSyn 5UTR act -65*.
C=CCn1c(C)cc(C(=O)COC(=O)c2ccc(N)c([N+](=O)[O-])c2)c1C was read as aSyn 5UTR act -142*.
`Clc1ccc(-c2nc(C3CCCCC3)no2)cc1` gave aSyn 5UTR act -160*.
Screening Cc1ccc(N/C=C/C(=O)c2ccccc2)cc1Br returned aSyn 5UTR act -83*.
`S=C(Nc1ccc2nsnc2c1)N1CCCC1` gave aSyn 5UTR act -133*.
For O=C1COc2ccc(OCc3ccc(F)cc3)cc21 the results were aSyn 5UTR act -100*.
Screening CC(=O)Nc1cccc(NC(=O)c2ccc3[nH]c(C)c(C)c3c2)c1 returned aSyn 5UTR act -107*.
Screening C=CCNC(=O)COc1ccc(Br)cc1Cl returned aSyn 5UTR act -103*.
For O=c1[nH]c(COc2ccc(Cl)cc2Cl)nc2ccccc12 the results were aSyn 5UTR act -189*.
Screening COc1cc(OC)cc(C(=O)N=c2sc3ccccc3n2C)c1 returned aSyn 5UTR act -149*.
O=C(c1cc2ccccc2oc1=O)N1CCN(c2ncccn2)CC1 was read as aSyn 5UTR act -92*.
For Cc1cc(C(=O)CSc2nnc(N)s2)c(C)n1C1CC1 the results were aSyn 5UTR act -88*.
For Cc1ccc(C(=O)/C=C/c2c[nH]c3ccccc23)cc1 the results were aSyn 5UTR act -237*.

Bioassay records: PubChem, Broad Institute
